# Source: PubChem BioAssay (EPA / NIEHS)
# Values joined by “and” are separate entries in the source; they are usually repeats but may differ in a detail not shown here. Equal values may be shown once. Results filed as inconclusive are left out. Some structures have more than one record in an assay (separate samples or runs), and their calls can disagree. Active and inactive are the calls of the source. How the source made its calls, unless noted: active means hit-call score of the fitted dose curve at least 0.9, where 1 is the maximum; inactive means score below 0.9.
# How the values were obtained:
# [1] = BSK_4H_Eotaxin3: BioMAP Diversity Plus: 4H Assay for Eotaxin 3 Biomarker Activity (AID 2283000); conditions: primary human endothelial cells (HUVEC); actives raise or lower the signal;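 on outcome: CCL26 protein level quantified by ELISA in parallel with SRB cytotoxicity check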
# Outline: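 Chemicals were added to human umbilical vein endothelium cultures, and Eotaxin-3 was quantified by ELISA at 24 h. Values were derived by bidirectional fitting with DMSO serving as negative control and activity baseline.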
# [2] = biological target: human Peroxisome Proliferator-activated Receptor delta (PPARd), PPARD (gene 5467) (UniProt Q03181); assay: ATG_PPARd_TRANS: Attagene TRANS-FACTORIAL HepG2 Assay for human Peroxisome Proliferator-activated Receptor delta (PPARd) (AID 2283002; active means hit-call score of the fitted dose curve at least 0.9, where 1 is the maximum)
# Outline: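 Read-out is induced reporter mRNA, quantified by RT-PCR with fluorescent labelling and capillary electrophoresis after 24 h dosing. Cells are HepG2 transiently carrying multiple GAL4-UAS reporter units driven by exogenous NR-GAL4 chimeras; DMSO serves as baseline.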
# [3] = read-out: Intercellular Adhesion Molecule 1 (ICAM1), ICAM1 (gene 3383); assay: BSK_3C_ICAM1: BioMAP Diversity Plus: 3C Assay for Intercellular Adhesion Molecule 1 (ICAM1) Biomarker Activity (AID 2283003); conditions: primary human endothelial cells (HUVEC); actives raise or lower the signal
# Outline: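 ICAM-1 levels measured by ELISA after HUVEC cultures in the 3C system had been dosed for 24 h. Gain or loss of signal relative to DMSO was fitted in both directions.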
# [4] = biological target: human Retinoic Acid Receptor beta (RARb), RARB (gene 5915) (UniProt P10826); assay: ATG_RARb_TRANS: Attagene TRANS-FACTORIAL HepG2 Assay for human Retinoic Acid Receptor beta (AID 2283004; active means hit-call score of the fitted dose curve at least 0.9, where 1 is the maximum)
# Outline: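 Transient transfection of HepG2 with multiple reporter units → chemical dosing, 24 h → total RNA isolation → RT with oligo(dT) → reporter-specific PCR, 6-FAM primer extension, HpaI digest → capillary electrophoresis. Positive direction vs DMSO control.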
# [5] = BSK_3C_Proliferation: Cell Proliferation Assessment in the BioMAP Diversity Plus: 3C Assay (AID 2283006); conditions: primary human endothelial cells (HUVEC);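 on AC50: potency may reflect either rise or fall in cell number versus DMSO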
# Outline: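 Read-out is total protein by SRB absorbance at 560 nm, taken as a proxy for relative cell number. Primary human umbilical vein endothelium cultured below confluence was dosed for 48 h, TCA-fixed and SRB-stained; curves were fitted bidirectionally versus DMSO.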
# [6] = biological target: Peroxisome proliferator-activated receptor gamma (Homo sapiens) (UniProt P37231); assay: ATG_PPARg_TRANS: Attagene TRANS-FACTORIAL HepG2 Assay for human Peroxisome Proliferator-activated Receptor-gamma (PPARg) (AID 2283007; active means hit-call score of the fitted dose curve at least 0.9, where 1 is the maximum)
# Outline: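 Twenty-four hours after chemical dosing of transiently transfected HepG2 cells, isolated RNA was converted to cDNA, reporter sequences amplified and 6-FAM-labelled, then HpaI-digested and analysed by capillary electrophoresis. Signal increase against DMSO was fitted.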
# [7] = biological target: Nuclear receptor subfamily 1 group I member 2 (Homo sapiens) (UniProt O75469); assay: ATG_PXR_TRANS: Attagene TRANS-FACTORIAL HepG2 Assay for human Pregnane X Receptor (PXR) (AID 2283008; active means hit-call score of the fitted dose curve at least 0.9, where 1 is the maximum)
# Outline: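 HepG2 cells transiently transfected with GAL4-UAS reporter units and PXR-Gal4 chimera, exposed 24 h. Reporter mRNA quantified by RT-PCR, fluorescent labelling, HpaI digestion and capillary electrophoresis; gain of signal vs DMSO.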
# [8] = biological target: human Retinoic Acid Receptor gamma (RARg), RARG (gene 5916) (UniProt P13631); assay: ATG_RARg_TRANS: Attagene TRANS-FACTORIAL HepG2 Assay for human Retinoic Acid Receptor gamma (RARg) (AID 2283009; active means hit-call score of the fitted dose curve at least 0.9, where 1 is the maximum)
# Outline: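 Transient transfection of HepG2 with multi-reporter constructs, then 24 h chemical treatment. Total RNA isolated, reverse-transcribed, PCR-amplified, fluorescently labelled and resolved by capillary electrophoresis; activity scored as mRNA induction versus DMSO.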
# [9] = biological target: human RAR-related Orphan Receptor beta (RORb), RORB (gene 6096) (UniProt Q92753); assay: ATG_RORb_TRANS: Attagene TRANS-FACTORIAL HepG2 Assay for human RAR-related Orphan Receptor beta (RORb) (AID 2283010; active means hit-call score of the fitted dose curve at least 0.9, where 1 is the maximum)
# Outline: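 Readout is reporter-gene mRNA induction, detected as fluorescence after RT-PCR and capillary electrophoresis, fitted for gain of signal against DMSO controls. Transiently transfected HepG2 liver cells carrying GAL4-UAS reporter constructs were treated for 24 hours.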
# [10] = biological target: Retinoic acid receptor RXR-alpha (Homo sapiens) (UniProt P19793); assay: ATG_RXRa_TRANS: Attagene TRANS-FACTORIAL HepG2 Assay for human Retinoid X Receptor alpha (RXRa) (AID 2283012; active means hit-call score of the fitted dose curve at least 0.9, where 1 is the maximum)
# Outline: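 Transient transfection of human HepG2 with multiple GAL4-UAS reporter constructs; 24 h compound exposure; total RNA isolated, reverse-transcribed, PCR-amplified, 6-FAM labelled, HpaI-cut, resolved by capillary electrophoresis. Positive-direction fit versus DMSO.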
# [11] = biological target: human Thyroid Receptor alpha (THRa1), THRA (gene 7067) (UniProt P10827); assay: ATG_THRa1_TRANS: Attagene TRANS-FACTORIAL HepG2 Assay for human Thyroid Receptor alpha (THRa1) (AID 2283014; active means hit-call score of the fitted dose curve at least 0.9, where 1 is the maximum)
# Outline: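 Reporter transcript induction, read by capillary electrophoresis of 6-FAM-labelled RT-PCR products, reflects activity of a transfected THRa1-Gal4 fusion in HepG2 liver cells. Cells were dosed for 24 h; activity was fitted in the positive direction against DMSO.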
# [12] = read-out: Interleukin-1 alpha (IL1a), IL1A (gene 3552); assay: BSK_BE3C_IL1a: BioMAP Diversity Plus: BE3C Assay for Interleukin-1 alpha (IL1a) Biomarker Activity (AID 2283016); conditions: primary human bronchial epithelial cells; actives raise or lower the signal
# Outline: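 BE3C primary human bronchial epithelium; cpd 24 h; IL-1a by ELISA; bidirectional fit vs DMSO; parallel SRB (0.1% SRB, 10% TCA fix, 560 nm) for cytotoxicity.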
# [13] = read-out: Monocyte Chemoattractant Protein-1 (MCP1), CCL2 (gene 6347); assay: BSK_3C_MCP1: BioMAP Diversity Plus: 3C Assay for Monocyte Chemoattractant Protein-1 (MCP1) Biomarker Activity (AID 2283017); conditions: primary human endothelial cells (HUVEC); actives raise or lower the signal
# Outline: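 ELISA read-out of MCP-1 from human umbilical vein endothelial cell cultures harvested 24 h post-dosing. Gain or loss of signal was fitted relative to DMSO.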
# [14] = read-out: Human Leukocyte Antigen - DR isotype (HLADR), HLA-DRA (gene 3122); assay: BSK_3C_HLADR: BioMAP Diversity Plus: 3C Assay for Human Leukocyte Antigen - DR isotype (HLADR) Biomarker Activity (AID 2283019); conditions: primary human endothelial cells (HUVEC); actives raise or lower the signal;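 on outcome: ELISA of cell-surface HLA-DR on HUVEC 24 h after dosing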
# Outline: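 ELISA readout of surface HLA-DR on human umbilical vein endothelium, taken 24 h after chemical treatment. Gain- and loss-of-signal were both fitted relative to DMSO.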
# [15] = biological target: human Peroxisome Proliferator-activated Receptor alpha (PPARa), PPARA (gene 5465) (UniProt Q07869); assay: ATG_PPARa_TRANS: Attagene TRANS-FACTORIAL HepG2 Assay for human Peroxisome Proliferator-activated Receptor alpha (PPARa) (AID 2283001; active means hit-call score of the fitted dose curve at least 0.9, where 1 is the maximum;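 on AC50: potency for gain of reporter signal over DMSO so agonist or activator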)
# Outline: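 Read-out is fluorescence of reporter cDNA fragments resolved by capillary electrophoresis after RT-PCR. Human HepG2 liver cells carried transfected PPARa-Gal4 chimera and GAL4-UAS reporter units, treated 24 h; activity scored as increase over DMSO.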
# [16] = biological target: human Retinoid X Receptor beta (RXRb), RXRB (gene 6257) (UniProt P28702); assay: ATG_RXRb_TRANS: Attagene TRANS-FACTORIAL HepG2 Assay for human Retinoid X Receptor beta (RXRb) (AID 2283013; active means hit-call score of the fitted dose curve at least 0.9, where 1 is the maximum)
# Outline: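 Transfect HepG2 with GAL4-UAS multi-reporter constructs (chimeric NR-Gal4, TRANS format); dose compound 24 h; isolate RNA, RT-PCR, FAM primer extension, HpaI digest; quantify by capillary electrophoresis; positive direction vs DMSO.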
# [17] = read-out: Monocyte Chemoattractant Protein-1 (MCP1), CCL2 (gene 6347); assay: BSK_4H_MCP1: BioMAP Diversity Plus: 4H Assay for Monocyte Chemoattractant Protein-1 (MCP1) Biomarker Activity (AID 2283018); conditions: primary human endothelial cells (HUVEC); actives raise or lower the signal
# Outline: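 ELISA read-out of MCP-1 from human vascular endothelial primary cells taken at 24 hours after compound exposure. Activity was fitted in both directions relative to DMSO, which served as negative control.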
# [18] = biological target: Retinoic acid receptor alpha (Homo sapiens) (UniProt P10276); assay: ATG_RARa_TRANS: Attagene TRANS-FACTORIAL HepG2 Assay for human Retinoic Acid Receptor alpha (RARa) (AID 2283005; active means hit-call score of the fitted dose curve at least 0.9, where 1 is the maximum)
# Outline: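 Reporter transcripts, measured by RT-PCR with fluorescent labeling and capillary electrophoresis after 24 h dosing, reflect activity of an exogenous human RARa–GAL4 fusion in transiently transfected HepG2. Fitted for increase relative to DMSO.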
# [19] = read-out: E-selectin (Homo sapiens) (UniProt P16581); assay: BSK_3C_Eselectin: BioMAP Diversity Plus: 3C Assay for Eselectin Biomarker Activity (AID 2283015); conditions: primary human endothelial cells (HUVEC); actives raise or lower the signal;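 further: cell surface E-selectin protein quantified by ELISA 24 h after dosing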
# Outline: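 ELISA read-out of E-selectin on endothelial monolayers after 24 h chemical treatment. Human umbilical vein primary cells served as the system, with DMSO defining baseline activity for bidirectional fitting.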
# [20] = biological target: human RAR-related Orphan Receptor gamma (RORg), RORC (gene 6097) (UniProt P51449); assay: ATG_RORg_TRANS: Attagene TRANS-FACTORIAL HepG2 Assay for human RAR-related Orphan Receptor gamma (RORg) (AID 2283011; active means hit-call score of the fitted dose curve at least 0.9, where 1 is the maximum)
# Outline: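 First, HepG2 liver cells were transfected with GAL4-UAS-driven reporter constructs and the RORg-Gal4 fusion. Next, they were treated with chemical for 24 h. Finally, reporter mRNA was quantified by RT-PCR and capillary electrophoresis, with upward activity fitted against DMSO.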
# Chain of Peroxisome proliferator-activated receptor gamma (Homo sapiens) (P37231 whole entry, looked up): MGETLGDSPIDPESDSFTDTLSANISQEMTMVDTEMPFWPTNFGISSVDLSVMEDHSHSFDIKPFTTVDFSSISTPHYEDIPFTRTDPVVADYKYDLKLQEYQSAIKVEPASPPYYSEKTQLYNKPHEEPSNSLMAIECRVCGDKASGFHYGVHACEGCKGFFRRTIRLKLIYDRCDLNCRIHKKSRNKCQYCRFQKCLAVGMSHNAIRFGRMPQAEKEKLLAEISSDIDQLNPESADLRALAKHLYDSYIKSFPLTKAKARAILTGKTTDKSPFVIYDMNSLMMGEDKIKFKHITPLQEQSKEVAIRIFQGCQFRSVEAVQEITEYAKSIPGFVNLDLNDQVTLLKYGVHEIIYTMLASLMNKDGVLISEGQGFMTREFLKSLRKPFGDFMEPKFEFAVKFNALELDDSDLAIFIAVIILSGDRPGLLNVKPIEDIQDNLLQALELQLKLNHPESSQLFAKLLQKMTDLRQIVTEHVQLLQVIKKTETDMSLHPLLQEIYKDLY
# Chain of human Retinoid X Receptor beta (RXRb), RXRB (gene 6257) (P28702 whole entry, looked up, the tested form may be a part): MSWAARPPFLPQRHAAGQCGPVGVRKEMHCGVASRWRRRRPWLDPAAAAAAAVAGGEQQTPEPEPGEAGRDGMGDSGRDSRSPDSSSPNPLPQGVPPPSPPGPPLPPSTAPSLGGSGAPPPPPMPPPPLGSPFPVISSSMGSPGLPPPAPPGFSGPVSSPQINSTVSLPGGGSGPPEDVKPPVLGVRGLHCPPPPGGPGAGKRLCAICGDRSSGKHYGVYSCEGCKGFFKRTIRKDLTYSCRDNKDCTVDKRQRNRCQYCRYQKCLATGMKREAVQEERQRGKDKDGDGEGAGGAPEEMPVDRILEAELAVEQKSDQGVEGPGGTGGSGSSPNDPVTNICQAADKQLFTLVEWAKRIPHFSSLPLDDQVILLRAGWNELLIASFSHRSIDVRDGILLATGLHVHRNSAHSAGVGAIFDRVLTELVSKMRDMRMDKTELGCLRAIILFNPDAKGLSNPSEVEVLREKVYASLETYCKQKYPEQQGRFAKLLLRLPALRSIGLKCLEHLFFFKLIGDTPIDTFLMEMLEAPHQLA
# Chain of Nuclear receptor subfamily 1 group I member 2 (Homo sapiens) (O75469 whole entry, looked up, the tested form may be a part): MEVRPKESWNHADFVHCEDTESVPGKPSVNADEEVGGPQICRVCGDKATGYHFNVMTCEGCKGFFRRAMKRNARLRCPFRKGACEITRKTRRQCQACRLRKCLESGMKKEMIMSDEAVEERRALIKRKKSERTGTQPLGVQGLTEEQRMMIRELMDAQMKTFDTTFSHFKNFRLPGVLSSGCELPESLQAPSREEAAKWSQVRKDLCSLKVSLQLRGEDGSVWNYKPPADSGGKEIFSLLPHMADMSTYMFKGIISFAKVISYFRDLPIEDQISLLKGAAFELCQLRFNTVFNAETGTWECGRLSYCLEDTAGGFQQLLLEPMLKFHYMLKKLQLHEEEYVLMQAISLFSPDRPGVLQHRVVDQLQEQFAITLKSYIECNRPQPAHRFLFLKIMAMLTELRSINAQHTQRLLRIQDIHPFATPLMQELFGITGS
# Chain of human Peroxisome Proliferator-activated Receptor delta (PPARd), PPARD (gene 5467) (Q03181 whole entry, looked up, the tested form may be a part): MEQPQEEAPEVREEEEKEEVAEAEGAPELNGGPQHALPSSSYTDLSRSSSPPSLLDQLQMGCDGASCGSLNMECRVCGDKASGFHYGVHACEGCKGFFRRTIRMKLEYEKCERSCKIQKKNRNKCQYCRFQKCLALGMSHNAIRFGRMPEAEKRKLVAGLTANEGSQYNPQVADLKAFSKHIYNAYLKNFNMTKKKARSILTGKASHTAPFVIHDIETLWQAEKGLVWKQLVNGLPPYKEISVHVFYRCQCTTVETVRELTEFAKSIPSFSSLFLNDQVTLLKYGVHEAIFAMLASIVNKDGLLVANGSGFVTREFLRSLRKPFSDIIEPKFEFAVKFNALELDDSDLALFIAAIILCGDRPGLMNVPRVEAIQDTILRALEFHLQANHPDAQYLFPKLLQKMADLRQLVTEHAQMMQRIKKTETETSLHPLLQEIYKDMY
# Chain of human Retinoic Acid Receptor gamma (RARg), RARG (gene 5916) (P13631 whole entry, looked up): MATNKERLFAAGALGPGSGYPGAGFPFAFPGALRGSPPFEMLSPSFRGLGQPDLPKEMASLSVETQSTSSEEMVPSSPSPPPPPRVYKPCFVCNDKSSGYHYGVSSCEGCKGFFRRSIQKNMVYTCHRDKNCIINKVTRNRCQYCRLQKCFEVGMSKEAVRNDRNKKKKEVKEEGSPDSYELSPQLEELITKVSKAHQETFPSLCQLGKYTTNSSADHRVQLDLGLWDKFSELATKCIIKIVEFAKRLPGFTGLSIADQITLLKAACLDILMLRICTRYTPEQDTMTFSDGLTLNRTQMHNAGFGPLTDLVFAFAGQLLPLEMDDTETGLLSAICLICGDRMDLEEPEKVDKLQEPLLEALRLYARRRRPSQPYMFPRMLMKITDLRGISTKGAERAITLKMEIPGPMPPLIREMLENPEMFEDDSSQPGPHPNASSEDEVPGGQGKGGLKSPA
# Chain of human RAR-related Orphan Receptor beta (RORb), RORB (gene 6096) (Q92753 whole entry, looked up, the tested form may be a part): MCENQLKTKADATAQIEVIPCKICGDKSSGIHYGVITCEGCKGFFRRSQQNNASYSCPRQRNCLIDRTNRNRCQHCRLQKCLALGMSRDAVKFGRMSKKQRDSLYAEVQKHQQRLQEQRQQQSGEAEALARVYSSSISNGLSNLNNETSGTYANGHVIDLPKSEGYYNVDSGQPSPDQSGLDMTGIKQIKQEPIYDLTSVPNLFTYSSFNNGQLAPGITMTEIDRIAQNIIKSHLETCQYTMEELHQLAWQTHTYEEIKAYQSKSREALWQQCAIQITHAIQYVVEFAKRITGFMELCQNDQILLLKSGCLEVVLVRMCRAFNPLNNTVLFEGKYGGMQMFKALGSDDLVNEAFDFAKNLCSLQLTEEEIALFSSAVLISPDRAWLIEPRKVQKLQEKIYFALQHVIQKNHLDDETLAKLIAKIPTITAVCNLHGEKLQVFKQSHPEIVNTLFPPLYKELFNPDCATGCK
# Chain of human Retinoic Acid Receptor beta (RARb), RARB (gene 5915) (P10826 whole entry, looked up): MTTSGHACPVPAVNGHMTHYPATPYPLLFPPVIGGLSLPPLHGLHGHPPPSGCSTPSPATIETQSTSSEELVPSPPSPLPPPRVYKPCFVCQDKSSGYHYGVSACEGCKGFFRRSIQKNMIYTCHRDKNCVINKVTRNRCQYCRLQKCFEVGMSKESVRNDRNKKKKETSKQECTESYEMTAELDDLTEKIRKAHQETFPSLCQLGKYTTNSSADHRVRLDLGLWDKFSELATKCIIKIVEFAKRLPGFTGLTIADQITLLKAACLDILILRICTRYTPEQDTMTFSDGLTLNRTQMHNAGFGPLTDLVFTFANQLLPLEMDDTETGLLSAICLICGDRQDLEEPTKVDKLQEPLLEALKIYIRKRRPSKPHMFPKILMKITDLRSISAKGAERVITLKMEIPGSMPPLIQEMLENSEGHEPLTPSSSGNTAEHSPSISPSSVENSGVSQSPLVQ
# Chain of Retinoic acid receptor RXR-alpha (Homo sapiens) (P19793 whole entry, looked up, the tested form may be a part): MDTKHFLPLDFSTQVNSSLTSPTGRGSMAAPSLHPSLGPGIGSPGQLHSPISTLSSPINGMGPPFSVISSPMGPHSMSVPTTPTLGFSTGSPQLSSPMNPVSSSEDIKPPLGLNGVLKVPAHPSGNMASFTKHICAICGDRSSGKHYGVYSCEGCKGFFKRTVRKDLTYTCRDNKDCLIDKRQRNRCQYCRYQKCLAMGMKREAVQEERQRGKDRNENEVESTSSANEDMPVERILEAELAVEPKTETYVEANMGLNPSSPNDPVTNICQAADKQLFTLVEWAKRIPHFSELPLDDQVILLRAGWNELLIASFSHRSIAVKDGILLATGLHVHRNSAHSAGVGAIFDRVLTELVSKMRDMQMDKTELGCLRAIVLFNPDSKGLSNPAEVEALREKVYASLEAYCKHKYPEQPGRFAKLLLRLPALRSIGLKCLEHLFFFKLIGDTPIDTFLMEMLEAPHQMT
# Chain of Retinoic acid receptor alpha (Homo sapiens) (P10276 whole entry, looked up, the tested form may be a part): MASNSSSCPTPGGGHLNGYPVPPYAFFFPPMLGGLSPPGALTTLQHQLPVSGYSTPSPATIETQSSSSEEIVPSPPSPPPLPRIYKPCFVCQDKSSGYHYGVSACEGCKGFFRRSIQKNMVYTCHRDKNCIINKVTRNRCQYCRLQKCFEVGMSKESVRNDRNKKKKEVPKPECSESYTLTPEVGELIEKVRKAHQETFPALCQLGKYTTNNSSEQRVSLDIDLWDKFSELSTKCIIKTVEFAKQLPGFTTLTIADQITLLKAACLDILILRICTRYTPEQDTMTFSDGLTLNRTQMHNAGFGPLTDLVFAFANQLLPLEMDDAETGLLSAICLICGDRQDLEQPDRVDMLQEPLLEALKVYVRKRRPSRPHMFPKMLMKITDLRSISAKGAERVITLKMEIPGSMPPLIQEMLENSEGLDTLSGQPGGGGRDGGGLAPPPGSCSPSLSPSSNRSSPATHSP
# Chain of human Thyroid Receptor alpha (THRa1), THRA (gene 7067) (P10827 whole entry, looked up, the tested form may be a part): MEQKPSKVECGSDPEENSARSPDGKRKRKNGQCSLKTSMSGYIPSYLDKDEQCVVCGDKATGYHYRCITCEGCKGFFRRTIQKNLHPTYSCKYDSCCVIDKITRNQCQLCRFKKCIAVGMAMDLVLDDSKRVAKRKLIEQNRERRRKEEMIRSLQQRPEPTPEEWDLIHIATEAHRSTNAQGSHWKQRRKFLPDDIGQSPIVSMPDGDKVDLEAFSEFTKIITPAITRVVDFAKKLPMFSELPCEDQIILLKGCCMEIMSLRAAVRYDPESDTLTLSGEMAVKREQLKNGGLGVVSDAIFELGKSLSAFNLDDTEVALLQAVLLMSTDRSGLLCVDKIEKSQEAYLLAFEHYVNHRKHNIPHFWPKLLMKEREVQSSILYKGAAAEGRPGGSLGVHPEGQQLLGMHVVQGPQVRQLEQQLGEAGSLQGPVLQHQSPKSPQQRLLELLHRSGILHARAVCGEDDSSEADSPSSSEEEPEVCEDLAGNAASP
compound,measurement,setting,value
CCCCCCC=O,outcome,[1],inactive
same,outcome,[2],inactive
same,outcome,[3],inactive
same,outcome,[4],inactive
same,outcome,[5],inactive
same,AC50,[6],100 µM (active)
same,outcome,[7],inactive
same,outcome,[8],inactive
same,outcome,[9],inactive
same,outcome,[10],inactive
same,outcome,[11],inactive
same,outcome,[12],inactive
same,outcome,[13],inactive
same,outcome,[14],inactive
c1ccc(Nc2cccc3ccccc23)cc1,AC50,[1],32.8 µM (active) and 18 µM (active)
same,AC50,[15],9.04 µM (active)
same,AC50,[3],32.6 µM (active)
same,outcome,[3],inactive
same,outcome,[4],inactive
same,AC50,[5],27 µM (active) and 30.4 µM (active)
same,AC50,[6],18.3 µM (active)
same,AC50,[7],12.6 µM (active)
same,AC50,[10],43.4 µM (active)
same,AC50,[16],11.9 µM (active)
same,outcome,[11],inactive
same,AC50,[12],23.8 µM (active) and 28.6 µM (active)
same,AC50,[13],33.1 µM (active) and 33.6 µM (active)
same,AC50,[14],38.7 µM (active) and 29.6 µM (active)
CCCCCCCO,outcome,[1],inactive
same,outcome,[15],inactive
same,outcome,[3],inactive
same,outcome,[5],inactive
same,outcome,[6],inactive
same,outcome,[7],inactive
same,outcome,[8],inactive
same,outcome,[10],inactive
same,AC50,[16],114 µM (active)
same,outcome,[12],inactive
same,outcome,[13],inactive
same,outcome,[17],inactive
CCCCCCOC(=O)CCCCC(=O)OCCCCCC,outcome,[1],inactive
same,outcome,[15],inactive
same,outcome,[3],inactive
same,outcome,[4],inactive
same,outcome,[18],inactive
same,outcome,[5],inactive
same,outcome,[7],inactive
same,outcome,[9],inactive
same,outcome,[10],inactive
same,AC50,[16],54.2 µM (active)
same,outcome,[11],inactive
same,outcome,[19],inactive
same,outcome,[12],inactive
same,outcome,[13],inactive
CCCCCCCCCCCC(C)=O,AC50,[1],30.1 µM (active)
same,outcome,[15],inactive
same,AC50,[3],32.5 µM (active)
same,outcome,[4],inactive
same,outcome,[18],inactive
same,AC50,[5],20 µM (active)
same,outcome,[7],inactive
same,outcome,[8],inactive
same,outcome,[9],inactive
same,outcome,[20],inactive
same,outcome,[10],inactive
same,AC50,[16],25.9 µM (active)
same,AC50,[12],20 µM (active)
same,AC50,[13],31.3 µM (active)
same,AC50,[14],32.5 µM (active)
CCCCCCCCCCCC(=O)N(C)CC(=O)O,outcome,[1],inactive
same,AC50,[2],35.2 µM (active)
same,outcome,[3],inactive
same,outcome,[18],inactive
same,AC50,[5],15.2 µM (active)
same,outcome,[5],inactive
same,outcome,[7],inactive
same,outcome,[12],inactive
same,outcome,[13],inactive
same,outcome,[14],inactive
C=CC(=O)NCOCCCC,outcome,[1],inactive
same,outcome,[15],inactive
same,outcome,[2],inactive
same,outcome,[3],inactive
same,outcome,[5],inactive
same,AC50,[6],34.2 µM (active)
same,outcome,[7],inactive
same,outcome,[9],inactive
same,outcome,[20],inactive
same,outcome,[16],inactive
same,outcome,[12],inactive
same,outcome,[13],inactive
same,outcome,[14],inactive
CC=C(C)C(C)=O,AC50,[1],20 µM (active)
same,outcome,[15],inactive
same,outcome,[2],inactive
same,outcome,[3],inactive
same,outcome,[5],inactive
same,AC50,[7],12 µM (active)
same,outcome,[8],inactive
same,outcome,[9],inactive
same,outcome,[20],inactive
same,AC50,[10],100 µM (active)
same,AC50,[16],9.05 µM (active)
same,outcome,[12],inactive
same,outcome,[13],inactive
same,outcome,[14],inactive
